Our source for the outcome and AC50 values is PubChem BioAssay (EPA / NIEHS).

The structures appear in SMILES notation. Results filed as inconclusive are left out. The source made the active and inactive calls. How the source made its calls: active means hit-call score of the fitted dose curve at least 0.9, where 1 is the maximum; inconclusive means response in the unintended direction; inactive means score below 0.9.

The assay in a line: Tanguay_ZF_120hpf_PE_legacy: (Legacy) Oregon State University Tanguay Lab 120 Hour Post-fertilization zebrafish Assay for Pericardial Edema (AID 2283640).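 On AC50: potency for increased incidence of pericardial edema versus DMSO baseline.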 On the procedure: Tanguay_ZF_120hpf_legacy is a whole embryo, multiplexed endpoint assay using zebrafish larvae exposed for 120 hours post fertilization on a 96-well plate.Tanguay_ZF_120hpf_PE_legacy is one of one assay component(s) measured or calculated from the Tanguay_ZF_120hpf_legacy assay. It is designed to make measurements of zebrafish development as detected with brightfield microscopy of developing zebrafish embryos.Data from the assay component Tanguay_ZF_120hpf_PE_legacy was analyzed into 1 assay endpoints. This assay endpoint, Tanguay_ZF_120hpf_PE_legacy, was analyzed in the positive analysis fitting direction relative to DMSO as the negative control and baseline of activity. Using a type of morphology reporter, gain-of-signal activity can be used to understand changes in developmentals as they relate to the whole embryo. To generalize the intended target to other relatable targets, this assay endpoint is annotated to the zebrafish development intended target family, where the subfamily is embryonic morphogenesis.
Zebrafish husbandry: Tropical 5D wild-type adult zebrafish were housed in at an approximate density of 1000 per 100 gallon tank at the Sinnhuber Aquatic Research Laboratory, Oregon State University, Corvallis, OR. Each tank was kept at standard laboratory conditions of 28C on a 14-h light/10-h dark photoperiod in fish water consisting of reverse osmosis water supplemented with a commercially available salt (Instant Ocean). Spawning funnels were placed into the tanks the night prior, and embryos were collected and staged. […] Ten microliters of each row of dilution plate 2 was added to 2 exposure plates. The final DMSO concentration used was 0.64% (vol/vol). Thirty-two embryos were also exposed to 5uM trimethyltin chloride (positive control). Plates were sealed to prevent evaporation and foil covered to reduce light exposure and kept in a 28C incubator. Embryos were statically exposed until 120 hpf. At 24 hpf, embryos were assessed for photomotor response using a custom photomotor response analysis tool (PRAT) and for developmental toxicity endpoints (MO24: mortality at 24 hpf, DP: developmental progression, SM: spontaneous movement, and NC: notochord distortion). At 120 hpf, locomotor activity was measured using Viewpoint Zebralab and assessed for 18 endpoints. Zebrafish acquisition and analysis program (ZAAP), a custom program designed to inventory, acquire, and manage zebrafish data, was used to collect developmental endpoints as either present or absent (i.e., binary responses were recorded). If mortality occurred for an embryo (at either 24 or 120 hpf), the non-mortality endpoints were not measured.
`Clc1ccccc1Cl`: the compound was classed as inactive.
Same read-out and setting: the same measure for `CC(C)(C)OOC(=O)c1ccccc1`: “inactive”; for `O=Cc1ccco1`: “inactive”.
`CCCSC(=O)N(CCC)CCC`: the outcome was inactive.
With `COC(=O)c1ccccc1N`, the call was inactive.
On the same count and under the same terms, under `CCN(CC)N=O` stands “inactive”.
Consider `OCCCBr`, for which the compound was called inactive.
`c1ccc(N=Nc2ccccc2)cc1`: the call was inactive.
Still for that read-out and setting: under `OCCOCCO` stands “inactive”.
Still for that read-out and setting: the same measure for `c1ccc(C2CO2)cc1` (stereo not given): “inactive”.
As to `CN(C)c1ccc(C(=O)c2ccc(N(C)C)cc2)cc1`, the AC50 is 22.7 µM (active).
`O=[N+]([O-])c1ccc(Oc2ccc(Cl)cc2Cl)cc1`: the outcome was inactive.
Take `OCCCl`: the result was inactive.
Turning to `[O-][Cl+]O`, the compound was classed as inactive.
As to `O=C(N[C@H](c1ccccc1)[C@@H]1CN2CCC1CC2)c1c(Cl)ccc(C(F)(F)F)c1Cl`, the compound was called inactive.
Regarding `CO[C@@H]1[C@H](OC(=O)NC(=O)CCl)CC[C@]2(CO2)[C@H]1[C@@]1(C)O[C@@H]1CC=C(C)C`, the AC50 is 0.0102 µM (active).
Turning to `CCOc1cccc(C2(N3CCN(c4ccccc4)CC3)CCC(C)CC2)c1` (stereo not given), the outcome was inactive.
Same read-out and setting: under `CC(C)(O)c1cnn2c(-c3ccc(F)c(-c4c(F)cccc4C#N)c3)cnc2n1` stands “inactive”; under `C1=Cc2cccc3cccc1c23`, “inactive”.
Same read-out and setting: the same measure for `CCN(CC)CCO`: “inactive”.
Turning to `O=C(Oc1ccc(Br)cc1)N1CCN2CCC1CC2`, the AC50 is 9.47 µM (active).
Regarding `CCCCCCCCn1sccc1=O`, the compound was called inactive.
The same measure, in the same setting: the same measure for `CCCCCOC(=O)c1ccccc1C(=O)OCCCCC`: “inactive”.
On to `Cc1cc(N=Nc2ccccc2C)ccc1N`, for which the AC50 is 55.7 µM (active).
As to `CCCCOC(=O)c1ccccc1C(=O)OCc1ccccc1`, the outcome was inactive.
Turning to `ClC1=C(Cl)[C@]2(Cl)[C@H]3[C@H]([C@@H]4C=C[C@H]3C4)[C@@]1(Cl)C2(Cl)Cl`, the result was inactive.
`C=CCc1ccc2c(c1)OCO2`: the compound was called inactive.
For the compound `CNC(=O)Oc1cccc2c1OC(C)(C)C2`, the result was inactive.
With `CC(C)COC(=O)c1ccccc1C(=O)OCC(C)C`, the compound was called inactive.
On the same count and under the same terms, under `Cc1ccc(N=C=O)cc1N=C=O` stands “inactive”.
On the same count and under the same terms, under `c1ccc2c(c1)oc1ccccc12` stands “inactive”; under `CCOC(=O)[C@]1(c2ccccc2)Oc2ccccc2[C@@H]1N`, “inactive”.
Same read-out and setting: the same measure for `CCC(C)c1ccc(O)cc1` (stereo not given): “inactive”.
For the compound `[Cl-].[Cl-].[Hg+2]`, the AC50 was 3.82 µM (active).
For `N#CC(Br)(Br)C(N)=O`, the result was inactive.
Take `CCNS(=O)(=O)C(F)(F)C(F)(F)C(F)(F)C(F)(F)C(F)(F)C(F)(F)C(F)(F)C(F)(F)F`: the AC50 was 53.8 µM (active).
Consider `O=C(O)C1C2CCC(O2)C1C(=O)O` (stereo not given), for which the compound was classed as inactive.
Same read-out and setting: under `COP(=S)(OC)SCN1C(=O)c2ccccc2C1=O` stands “inactive”; under `Nc1ccc(Cc2ccc(N)cc2)cc1`, “inactive”.
On the same count and under the same terms, under `CN(C)c1ccccc1` stands “inactive”.

One may read the AC50 as the concentration giving half of the maximal activity seen.
